A word on the AC50: it is the concentration giving half of the maximal activity seen.

Read-out in experiment [1]: Interleukin-6 (IL6), IL6 (gene 3569)
In words: BSK_CASM3C_IL6: BioMAP Diversity Plus: CASM3C Assay for Interleukin-6 (IL6) Biomarker Activity for (AID 2283040). As to conditions: primary human coronary artery smooth muscle cells; actives raise or lower the signal.

Read-out in experiment [2]: Tissue plasminogen activator (tPA), PLAT (gene 5327)
In words: BSK_BE3C_tPA: BioMAP Diversity Plus: BE3C Assay for Tissue plasminogen activator (tPA) Biomarker Activity (AID 2283041).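 As to outcome: tPA level quantified by ELISA one day after compound addition.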 As to conditions: primary human bronchial epithelial cells; actives raise or lower the signal. A digest of the protocol:
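Primary human bronchial epithelial cells in the BE3C system, exposed to compound for 24 h. tPA was quantified by ELISA; DMSO served as baseline, with gain or loss of signal fitted. Cytotoxicity checked in parallel cultures by SRB total-protein staining.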

Read-out in experiment [3]: Interleukin-8 (IL8), CXCL8 (gene 3576)
Put plainly: BSK_CASM3C_IL8: BioMAP Diversity Plus: CASM3C Assay for Interleukin-8 (IL8) Biomarker Activity (AID 2283042).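 Also: IL-8 protein level quantified by ELISA.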 As to conditions: primary human coronary artery smooth muscle cells; actives raise or lower the signal.

Read-out in experiment [4]: Human Leukocyte Antigen - DR isotype (HLADR), HLA-DRA (gene 3122)
In words: BSK_CASM3C_HLADR: BioMAP Diversity Plus: CASM3C Assay for Human Leukocyte Antigen - DR isotype (HLADR) Biomarker Activity (AID 2283043).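 Also: cell-surface HLA-DR protein level quantified by ELISA.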 Particulars: primary human coronary artery smooth muscle cells; actives raise or lower the signal.

Read-out in experiment [5]: Macrophage colony-stimulating factor (MCSF), CSF1 (gene 1435)
In words: BSK_CASM3C_MCSF: BioMAP Diversity Plus: CASM3C Assay for Macrophage colony-stimulating factor (MCSF) Biomarker Activity (AID 2283044).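 Also: M-CSF protein amount quantified by ELISA after 24 h exposure.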 As to conditions: primary human coronary artery smooth muscle cells; actives raise or lower the signal.

Read-out in experiment [6]: Low-density lipoprotein receptor (LDLR), LDLR (gene 3949)
Put plainly: BSK_CASM3C_LDLR: BioMAP Diversity Plus: CASM3C Assay for Low-density lipoprotein receptor (LDLR) Biomarker Activity (AID 2283045).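 Also: LDLR protein level on the cell surface quantified by ELISA.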 As to conditions: primary human coronary artery smooth muscle cells; actives raise or lower the signal.

Read-out in experiment [7]: Monocyte Chemoattractant Protein-1 (MCP1), CCL2 (gene 6347)
In words: BSK_CASM3C_MCP1: BioMAP Diversity Plus: CASM3C Assay for Monocyte Chemoattractant Protein-1 (MCP1) Biomarker Activity (AID 2283046).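 Also: MCP-1 level quantified by ELISA 24 h after dosing.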 As to conditions: primary human coronary artery smooth muscle cells; actives raise or lower the signal.

The nature of experiment [8]: BSK_CASM3C_Proliferation: Cell Proliferation Assessment in the BioMAP Diversity Plus: CASM3C Assay (AID 2283047).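 Also: sulforhodamine B total protein stain as relative cell number at 560 nm; sub-confluent cells exposed 48 h before staining; fitted both ways against DMSO so gain or loss of cell number.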 As to conditions: primary human coronary artery smooth muscle cells.
Read-out in experiment [9]: Monokine induced gamma interferon (MIG), CXCL9 (gene 4283)
Put plainly: BSK_CASM3C_MIG: BioMAP Diversity Plus: CASM3C Assay for Monokine induced gamma interferon (MIG) Biomarker Activity (AID 2283048).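 Also: MIG protein level measured by ELISA.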 As to conditions: primary human coronary artery smooth muscle cells; actives raise or lower the signal.

Read-out in experiment [10]: serum amyloid A (SAA), SAA1 (gene 6288)
Put plainly: BSK_CASM3C_SAA: BioMAP Diversity Plus: CASM3C Assay for serum amyloid A (SAA) Biomarker Activity (AID 2283049).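 Also: SAA protein level quantified by ELISA.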 Particulars: primary human coronary artery smooth muscle cells; actives raise or lower the signal.

Experiment [11] can be described thus: BSK_CASM3C_SRB: Viability Assessment in the BioMAP Diversity Plus: CASM3C Assay (AID 2283050). As to conditions: primary human coronary artery smooth muscle cells.
Read-out in experiment [12]: Thrombomodulin, THBD (gene 7056)
Put plainly: BSK_CASM3C_Thrombomodulin: BioMAP Diversity Plus: CASM3C Assay for Thrombomodulin Biomarker Activity (AID 2283051).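 Also: thrombomodulin protein level measured by ELISA 24 h after dosing.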 As to conditions: primary human coronary artery smooth muscle cells; actives raise or lower the signal.

Read-out in experiment [13]: Tissue Factor, F3 (gene 2152)
In words: BSK_CASM3C_TissueFactor: BioMAP Diversity Plus: CASM3C Assay for Tissue Factor Biomarker Activity (AID 2283052).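 Also: cell surface tissue factor protein level read by ELISA.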 As to conditions: primary human coronary artery smooth muscle cells; actives raise or lower the signal.

Read-out in experiment [14]: Interferon-gamma inducible Protein 10 (IP10), CXCL10 (gene 3627)
Put plainly: BSK_hDFCGF_IP10: BioMAP Diversity Plus: hDFCGF Assay for Interferon-gamma inducible Protein 10 (IP10) Biomarker Activity (AID 2283053). As to conditions: primary human foreskin fibroblasts; actives raise or lower the signal. A digest of the protocol: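 Primary human foreskin fibroblasts exposed to chemicals for 24 h. IP-10 measured by ELISA; changes fitted bidirectionally against DMSO baseline.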

Read-out in experiment [15]: Urokinase-type plasminogen activator receptor (uPAR), PLAUR (gene 5329)
In words: BSK_CASM3C_uPAR: BioMAP Diversity Plus: CASM3C Assay for Urokinase-type plasminogen activator receptor (uPAR) Biomarker Activity (AID 2283054).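 Also: cell-surface uPAR protein level quantified by ELISA.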 Particulars: primary human coronary artery smooth muscle cells; actives raise or lower the signal.

Read-out in experiment [16]: Vascular cell adhesion molecule 1 (VCAM1), VCAM1 (gene 7412)
Put plainly: BSK_CASM3C_VCAM1: BioMAP Diversity Plus: CASM3C Assay for Vascular cell adhesion molecule 1 (VCAM1) Biomarker Activity (AID 2283055).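 Also: VCAM-1 protein level quantified by ELISA on the cells.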 Particulars: primary human coronary artery smooth muscle cells; actives raise or lower the signal.

Read-out in experiment [17]: Collagen III, COL3A1 (gene 1281)
Put plainly: BSK_hDFCGF_CollagenIII: BioMAP Diversity Plus: hDFCGF Assay for Collagen III Biomarker Activity (AID 2283056). Particulars: primary human foreskin fibroblasts; actives raise or lower the signal. A digest of the protocol: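 Human foreskin primary fibroblasts were exposed to test chemicals for 24 h, after which collagen III was quantified by ELISA. Activity was fitted bidirectionally against DMSO as negative control and baseline.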

Read-out in experiment [18]: Epidermal growth factor receptor (EGFR), EGFR (gene 1956)
In words: BSK_hDFCGF_EGFR: BioMAP Diversity Plus: hDFCGF Assay for Epidermal growth factor receptor (EGFR) Biomarker Activity (AID 2283057). Particulars: primary human foreskin fibroblasts; actives raise or lower the signal. A digest of the protocol: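 Primary human foreskin fibroblasts (hDFCGF system), sampled 24 h after dosing; EGFR quantified by ELISA. Bidirectional fit relative to DMSO baseline; SRB total-protein staining in parallel cultures for cytotoxicity.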

Read-out in experiment [19]: Interleukin-8 (IL8), CXCL8 (gene 3576)
In words: BSK_hDFCGF_IL8: BioMAP Diversity Plus: hDFCGF Assay for Interleukin-8 (IL8) Biomarker Activity (AID 2283058). Particulars: primary human foreskin fibroblasts; actives raise or lower the signal. A digest of the protocol:
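hDFCGF human dermal fibroblasts; 24 h chemical exposure; IL-8 by ELISA; bidirectional curve fit vs DMSO baseline; gain or loss of signal scored.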

Experiment [20] can be described thus: BSK_hDFCGF_Proliferation: Cell Proliferation Assessment in the BioMAP Diversity Plus: hDFCGF Assay (AID 2283059).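 Also: curves fitted for both rise and fall of signal versus DMSO baseline.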 As to conditions: primary human foreskin fibroblasts. A digest of the protocol:
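This proliferation readout used SRB total-protein staining of human foreskin fibroblasts […], normalized to DMSO with bidirectional curve fitting.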

Active and inactive are the calls of the source. The calls were made as follows: active = hit-call score of the fitted dose curve at least 0.9, where 1 is the maximum; inactive = score below 0.9.

Take `COc1cccc(O)c1`: the result in experiment [1], in experiment [2], in [3], in [4], in experiment [5] and in experiment [6] was inactive. Moreover, the result in experiment [7], in [8], in experiment [9], in experiment [10], in experiment [11] and in experiment [12] was inactive. The result in experiment [13], in experiment [14], in experiment [15], in experiment [16], in experiment [17] and in experiment [18] was inactive. Moreover, the outcome in experiment [19] was inactive.

In the case of `NC(=NCCCCCCN=C(N)/N=C(\N)Nc1ccc(Cl)cc1)/N=C(\N)Nc1ccc(Cl)cc1`, the concentration at half-maximal activity (AC50) in [1] was 7.19 µM (active); in experiment [2], 1.37 µM (active); in experiment [3] it was 9.32 µM (active); in experiment [4] it was 6.06 µM (active); in experiment [5], 7.55 µM (active); in [6], 5.55 µM (active). The AC50 in [8] is 4.91 µM (active); in experiment [9], 13.2 µM (active); in [10], 5.67 µM (active); in experiment [11], 4.9 µM (active); in experiment [12] it was 4.64 µM (active); in experiment [13] it was 2.1 µM (active). In addition, the AC50 was 8.17 µM (active) in experiment [14]; 4.86 µM (active) in [15]; 9.65 µM (active) in experiment [16]; 1.18 µM (active) in [17]; 1.44 µM (active) in [20]. Besides, the outcome in experiment [19] was inactive.

For the compound `C=COC(=O)C(C)(C)CCCCCC`, the concentration at half-maximal activity (AC50) in [1] is 32 µM (active); in experiment [2] it was 20 µM (active); in experiment [4], 35.9 µM (active); in [5] it was 32 µM (active); in experiment [7], 20 µM (active); in [8], 37.8 µM (active). The AC50 in [9] is 32.6 µM (active); in experiment [11], 31.9 µM (active); in experiment [13], 20 µM (active); in experiment [14], 35 µM (active); in experiment [15], 20 µM (active); in experiment [16], 33.2 µM (active). In addition, the AC50 in experiment [17] was 31.2 µM (active); in [19] it was 31 µM (active); in [20] it was 31.7 µM (active). Further, the outcome in experiment [3], in experiment [6], in experiment [10], in [12] and in experiment [18] was inactive.

`O=C1OC2(c3ccccc31)c1cc(I)c(O)c(I)c1Oc1c2cc(I)c(O)c1I`: the AC50 is 0.9 µM (active) in experiment [1]; 5.58 µM (active) in experiment [2]; 3.7 µM (active) in experiment [5]; 6.12 µM (active) in [7]; 2.38 µM (active) in [12]; 16 µM (active) in experiment [14]. Also, the values for the AC50 in experiment [17], in [18] and in experiment [20] were 3.75 µM (active), 1.88 µM (active) and 15.2 µM (active), respectively. In addition, the result in experiment [3], in [4], in experiment [6], in [8], in experiment [9] and in experiment [10] was inactive. Further, the outcome in [11], in experiment [13], in [15], in experiment [16] and in experiment [19] was inactive.

As for `CCC(C)c1ccccc1O` (stereo unspecified), the outcome in experiment [1], in [2], in [3], in experiment [4], in experiment [5] and in [6] was inactive. Further, the outcome in [7], in experiment [8], in experiment [9], in [10], in experiment [11] and in [12] was inactive. Further, the result in [13], in experiment [14], in [15], in experiment [16], in experiment [17] and in [18] was inactive. Besides, the outcome in experiment [19] and in experiment [20] was inactive.

Consider `CCOC(=O)CN[C@@H](C(=O)N1CC[C@H]1C(=O)NCc1ccc(/C(N)=N/O)cc1)C1CCCCC1`, for which the outcome in experiment [1], in [2], in [3], in experiment [4], in [5] and in experiment [6] was inactive. Also, the result in experiment [7], in experiment [8], in experiment [9], in [10], in experiment [11] and in experiment [12] was inactive. The result in [13], in [14], in experiment [15], in experiment [16], in experiment [17] and in [18] was inactive. Besides, the result in [19] was inactive.

(Values after PubChem BioAssay (EPA / NIEHS).)
